Reference: the supplement of paper PMC13380429
Unmarked numbers belong to inactive results.

These compounds were tested on Vero E6 infected with SARS-CoV-2 (assay: inhibition of SARS-CoV-2 cytopathic effect; higher = more antiviral protection, active = above 15). Conditions: 1 nM; 48 h.

| Compound | inhibition of SARS-CoV-2 cytopathic effect [%] |
| --- | --- |
| C[C@@H](N[C@H]1CCCC[C@@H]1NC(=O)c1ccc(Cl)cc1)c1cccc2ccccc12 [Calhex-231] | -0.12 |
| CC(C)Oc1ccc(-c2nc(-c3cccc4c3CC[C@H]4NCCC(=O)O)no2)cc1C#N | -2.71 |
| CC(C)(C(=O)O)c1ccc(C(=O)CCCN2CCC(OC(c3ccccc3)c3ccccc3)CC2)cc1 [carebastine] | -2.83 |
| CCCCCCCCCCCCCCCC(=O)OC(C)C [isopropyl-palmitate] | -1.17 |
| Cc1cccn2c(=O)c(/C=C(\C#N)c3nc4ccccc4s3)c(Oc3ccc(F)cc3)nc12 | -2.85 |
| Cc1ccccc1C(C(=O)NC1CCCCC1)N(C(=O)Cn1ccnc1C)c1cccc(F)c1 (stereo not given) | -0.81 |
| NC1=NCC2c3ccccc3Cc3ccccc3N12 (stereo not given) [epinastine] | -1.87 |
| CCC1(c2c[nH]cn2)Cc2ccccc2C1 [atipamezole] | 0.76 |
| COc1cc(O)c(C(=O)c2ccccc2)cc1S(=O)(=O)O [sulisobenzone] | 1.82 |
| O=C([O-])CN1CCN(CC(=O)[O-])CCN([C@H](CO)[C@H](O)CO)CCN(CC(=O)[O-])CC1.[Gd+3] (racemic) [gadobutrol] | -1.29 |
| c1cnc2c([O][Ga]([O]c3cccc4cccnc34)[O]c3cccc4cccnc34)cccc2c1 [gallium-triquinolin-8-olate] | -0.23 |
| CN(C)CC[C@H](CSc1ccccc1)Nc1ccc(S(=O)(=O)NC(=O)c2ccc(N3CCN(Cc4ccccc4-c4ccc(Cl)cc4)CC3)cc2)cc1[N+](=O)[O-] | -0.41 |
| CCOC(=O)[C@@](C)(N)Cc1ccc(O)c(O)c1 [methyldopate] | 6.97 |
| O=C1NCCN1c1ncc([N+](=O)[O-])s1 [niridazole] | 0.2 |
| COc1ccc(C(=O)NCc2cccnc2)cc1C(=O)NCc1cccnc1 [picotamide] | -0.44 |
| CNc1cc2[nH]c(=O)n(-c3ccc(NC(=O)NS(=O)(=O)c4ccc(Cl)s4)cc3)c(=O)c2cc1F [elinogrel] | 3.26 |
| COc1cc(C[C@H]2C(=O)OC[C@@H]2Cc2ccc(OC)c(OC)c2)ccc1O [arctigenin] | -2.79 |
| CCN(CC)C(=O)/C(C#N)=C/c1cc(O)c(O)c([N+](=O)[O-])c1 [entacapone] | -0.37 |

| Compound | inhibition of SARS-CoV-2 cytopathic effect [%] |
| --- | --- |
| NS(=O)(=O)c1cc2c(cc1Cl)N=C(CSCc1ccccc1)NS2(=O)=O [benzthiazide] | 3.18 |
| O=c1sn(-c2cccc3ccccc23)c(=O)n1Cc1ccccc1 [tideglusib] | -1.59 |
| C#C[C@]1(OC(=O)CCCCCC)CC[C@H]2[C@@H]3CCC4=CC(=O)CC[C@@H]4[C@H]3CC[C@@]21C [norethisterone-enanthate] | 2.31 |
| O=C(O)C(O)C(O)C(=O)O (stereo not given) [tartaric-acid] | -3.77 |
| O[C@H]1CC[C@H](Nc2nc(-c3ccccc3)nc3[nH]ccc23)CC1 | -1.91 |
| O=C(NCC(=O)N1CCCC1)Nc1ccc2cnccc2c1 | -2.26 |
| CC1(C)NC(=O)N(c2ccc([N+](=O)[O-])c(C(F)(F)F)c2)C1=O [nilutamide] | 3.3 |
| CC(=O)CC(=O)O [lithium-acetoacetate] | -0.56 |
| Cc1ncc(Cl)cc1NCc1ccc(C(=O)N[C@@H](CC2CCCC2)C(=O)NC2CC2)s1 | 2.43 |
| CCCC(=O)Nc1cccc(NC(=O)c2ccccc2Br)c1 | 1.03 |
| CCCCCCCCCCCCCCOc1ccc(C(=O)O)o1 | -3.57 |
| Cn1c(-c2ccccc2)nnc1S(C)(=O)=O | 2.45 |
| CCCOc1ccc2[nH]c(NC(=O)OC)nc2c1 [oxibendazole] | -2.12 |
| CC[N+]1(C)CCCC(OC(=O)C(O)(c2ccccc2)c2ccccc2)C1 (stereo not given) [pipenzolate] | -0.09 |
| CCCn1c(=O)c2[nH]c(-c3cnn(Cc4cccc(C(F)(F)F)c4)c3)nc2n(CC)c1=O | 1.43 |
| C[n+]1cccc(C(=O)[O-])c1 [trigonelline] | 5.14 |
| O=C(O)Cc1sc(-c2ccccc2)nc1-c1ccc(Cl)cc1 [fentiazac] | -0.18 |
